Bioassay records: PubChem, National Center for Advancing Translational Sciences (NCATS)
Shown are actives, neighbours in structure and some others; about 0.41% of the full set was active somewhere.
GLA inh pH 4.5 – blocks human alpha-galactosidase A at pH 4.5; P06280; purified enzyme, 4-MU-alpha-Gal fluorescence, pH 4.5; activity change, negative = inhibition, % at 105 µM; 230,000 tested, under 10 active; AID 1467;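 also: 0% = full activity with enzyme and -100% = basal without enzyme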
Target sequence (P06280 whole entry, looked up): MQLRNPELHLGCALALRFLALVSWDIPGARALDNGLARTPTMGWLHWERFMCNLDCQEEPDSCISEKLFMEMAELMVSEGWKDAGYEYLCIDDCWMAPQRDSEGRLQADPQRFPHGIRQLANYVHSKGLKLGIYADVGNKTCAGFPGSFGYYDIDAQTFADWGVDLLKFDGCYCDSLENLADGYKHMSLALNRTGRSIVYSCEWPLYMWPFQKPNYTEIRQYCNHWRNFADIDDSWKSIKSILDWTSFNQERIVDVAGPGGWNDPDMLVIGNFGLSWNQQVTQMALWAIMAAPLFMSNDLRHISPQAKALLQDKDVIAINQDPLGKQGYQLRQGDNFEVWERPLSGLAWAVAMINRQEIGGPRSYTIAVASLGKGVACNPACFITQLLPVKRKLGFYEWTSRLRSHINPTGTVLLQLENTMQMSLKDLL
GLA spleen mod – inhibitors or activators of human alpha-galactosidase in spleen homogenate. Potency, µM (series often up to 80 µM), inactives show at the top dose activity change, negative = inhibition, most hits filed as inhibitors. human spleen homogenate, 4MU-alpha-Gal fluorescence, 40 min. AID 2107. hit rate 0.008% among 240,000. P06280;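 also: potency is read from the fitted curve at half-maximal effect; 0% = enzyme with vehicle and -100% = no enzyme basal signal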
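Inhibition or activation of alpha-galactosidase in human spleen homogenate is scored by 4-MU fluorescence after 40 min at 37C, pH 5.0, with 1 mM substrate. AC50s come from concentration-response fitted to the Hill equation.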
GAA spleen mod – inhibitors or activators of human alpha-glucosidase in spleen homogenate; P10253; human spleen homogenate, 4-MU-alpha-glucoside fluorescence; Potency, µM (titrated, usually from 79.9 µM), inactives show top-dose activity change, negative = inhibition, most hits filed as inhibitors; hit rate 0.006% among 240,000; AID 2112;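 also: potency is read from the fitted curve at half-maximal effect; 0% = enzyme with vehicle and -100% = no enzyme basal signal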
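Human spleen homogenate (1 ug) incubated with compounds and 1 mM 4-methylumbelliferyl-alpha-D-glucopyranoside in pH 5.0 citrate/phosphate buffer, 37 C, 40 min. Stopped at pH 10; 4-MU fluorescence (Ex 365/Em 440 nm); AC50 by Hill fit.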
GAA glycogen – inhibitors or activators of human alpha-glucosidase glycogen cleavage. P10253. recombinant GAA, glycogen substrate, Amplex Red glucose oxidase fluorescence. Potency, µM (doses to about 76.4 µM), inactives show top-dose activity change, negative = inhibition, hits mostly inhibitors. hit rate 0.38% among 300,000. AID 2100;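 also: potency is read from the fitted curve at half-maximal effect; 0% = full enzyme reaction and -100% = no-enzyme basal signal; the screen sought inhibitors and activators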
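Recombinant human alpha-glucosidase (4 nM final) hydrolysed bovine liver glycogen (30 ug) for 40 min at 37 C in pH 5.0 citrate/phosphate with 0.01% Tween-20. Released glucose detected by glucose oxidase/Amplex Red, Ex 573/Em 610 nm. Compounds up to 77 uM; AC50 from Hill fits.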
N370S GC mod – N370S glucocerebrosidase modulation, Gaucher chaperone candidate; P04062; N370S GC spleen homogenate, 4MU-glucoside fluorescence; Potency, µM (titrated, usually from 59.4 µM), inactives show at the top dose activity change, negative = inhibition, actives largely listed as inhibitors; hit rate 0.092% among 330,000; AID 2101;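 also: potency is read from the fitted curve at half-maximal effect; 0% = full enzyme activity and -100% = no enzyme basal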
GAA inhib – alpha-glucosidase (human) inhibition; hit rate 0.005% among 200,000; Potency, µM (series often up to 76.9 µM), for the others: top-dose activity change, negative = inhibition, most hits filed as inhibitors; purified human GAA, 4-MU-alpha-glucoside fluorescence; P10253;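 also: potency is read from the fitted curve at half-maximal effect; plate controls were uninhibited enzyme wells for no effect and no-enzyme background for full effect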
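Read-out is 4-methylumbelliferone fluorescence (Ex 365/Em 440 nm) after NaOH/glycine stop at pH 10. Enzyme 4 nM, substrate 400 uM, pH 5.0 citrate buffer, 20 min room temperature; AC50 from Hill-equation concentration-response.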
The depositor's hits bear a star; ? = inconclusive; / = no result given; ! = a repeat was not active; [ ] = dose if it differs, or a comment. Calls follow the shape of the dose curve; as a rule, active = well fitted curve in the direction sought with a large enough effect; inconclusive = small, poorly fitted or top-dose-only effect, or another doubt; inactive = no such curve, though single readings can be large; an effect the other way counts as inactive or inconclusive.

SMILES | GLA inh pH 4.5 | GLA spleen mod | GAA spleen mod | GAA glycogen | N370S GC mod | GAA inhib
COc1cccc(N2C(=O)CC(N3CCc4ccccc43)C2=O)c1 (configuration not stated) | 1 | 11% | -6% | 40µM* | 10% | -1%
NCCCC[C@H](N)C(=O)N[C@@H](CCCN=C(N)N)C(=O)N1CCC[C@H]1C(=O)N1CCC[C@H]1C(=O)NCC(=O)N[C@@H](Cc1ccccc1)C(=O)N[C@@H](CO)C(=O)N1CCC[C@H]1C(=O)N[C@@H](Cc1ccccc1)C(=O)O | / | 4% | -1% | / | -1% | /
Cc1cc(C)c2c(=O)n(-c3ccccc3)[nH]c2n1 | 8 | -6% | -6% | -25% | -16% | -3%
O=C(Nc1cccc(C(F)(F)F)c1)Nc1cc(Cl)ccc1C(=O)O | / | 4% | -1% | / | 0% | /
O=c1c2ccccc2nc(COc2ccccc2)n1/N=C/c1ccc(O)c(O)c1 | -6 | -16% | -6% | 16µM* | 0% | /
O=C(/C=C/c1ccc(O)c(O)c1)c1ccc(O[C@@H]2O[C@H](CO)[C@@H](O)[C@H](O)[C@H]2O)c(O)c1O | / | -8% | ? | / | -25% | /
CCOC(=O)c1c(C)[nH]c(C=Nc2ccc(OC)cc2)c1O | -2 | -1% | -2% | 8.9µM* | -2% | -4%
CN1CCN(NC(=O)c2cn(-c3ccccc3)nc2-c2cccc(Br)c2)CC1 | 9 | 7% | 2% | -3% | 10µM* | 7%
O=C(O)c1ccccc1C(=O)NNc1ccc(F)cc1 | 8 | 11% | 2% | 28µM* | 2% | -9%
NC(=O)c1c(NC(NC(=O)c2ccco2)C(=O)c2ccc(Cl)cc2)sc2c1CCCC2 (configuration not stated) | -3 | -7% | -17% | -1% | 26% | -12%
COc1ccc(/C=C\c2onc(C)c2S(=O)(=O)N2CCC(C(=O)Nc3cccc(OC)c3)CC2)cc1 | / | / | / | -1%[76.3 µM] | / | /
Oc1ccc(/C=N/N2CCCCC2)c(O)c1 | / | / | / | 11µM* | -19% | /
CCOC(=O)NC1(Nc2ccc(Cl)cn2)Oc2ccccc2O1 | -3 | 2% | -3% | 22µM* | -2% | 3%
CCOC(=O)CNc1c(-c2ccc(O)cc2)nc2ccccn12 | -3 | -10% | 4% | 35µM* | -10% | 0%
COc1ccccc1-c1noc(CSc2nnc(Cc3ccccc3)n2-c2ccc(C)c(C)c2)n1 | / | / | / | 8%[76.3 µM] | / | /
CCc1ccc(NC(=O)CSc2nc3ncccc3[nH]2)cc1 | / | / | / | 15%[76.3 µM] | / | /
Nc1cnc(Nc2ccc(Br)cc2)nc1N | -11 | -5% | -3% | 7µM* | ? | -2%
O=C(/C=C/c1ccc(O)c(O)c1)OC(Cc1ccc(O)c(O)c1)C(=O)O (configuration not stated) | -7 | 10% | 8% | 2µM* | -19% | /
Oc1ccccc1-c1nc2cnccn2c1Nc1ccc2c(c1)OCCO2 | -5 | 3% | -3% | 7.9µM* | 15% | ?
Cc1cccc(NS(=O)(=O)c2ccc(C(=O)N3CCN(c4ccccc4O)CC3)cc2)c1C | / | / | / | 4.5µM* | -5% | /
O=C(O)C[C@@H]1C(=O)O[C@@H]2C(COC(=O)c3cc(O)c(O)c(O)c3)O[C@@H](OC(=O)c3cc(O)c(O)c(O)c3)[C@@H](OC(=O)c3cc(O)c(O)c4c3[C@H]1[C@H](O)C(=O)O4)[C@H]2OC(=O)c1cc(O)c(O)c(O)c1 (some centres not stated) | -1 | 10% | ? | 1.6µM* | -19% | /
Oc1ccc(/C=N/Nc2ccnc3cc(Cl)ccc23)cc1O | -1 | 7% | 0% | 45µM* | -11% | /
O=C(NNC(=O)c1cccnc1)NC1CCCCC1 | -2 | 1% | -1% | -3% | -7% | 2%
O=C1Nc2ccccc2N(O)N1c1ccc(Cl)cc1 | 3 | -4% | -2% | 5% | -9% | 13%
Clc1cccc(Cl)c1/C=N\Nc1nccs1 | 6 | -2% | -5% | 28µM* | 22% | -4%
SMILES | GLA inh pH 4.5 | GLA spleen mod | GAA spleen mod | GAA glycogen | N370S GC mod | GAA inhib
CC(=O)c1cccc(NC(=O)c2ccc3c(c2)CCN3S(=O)(=O)c2ccccc2)c1 | / | / | / | 4%[76.3 µM] | -10% | /
O=C(NCCCCc1ccccc1)C12CN(Cc3ccccc3)CC1C(c1cccc([N+](=O)[O-])c1)=NO2 (configuration not stated) | -12 | -8% | -8% | -10% | -7% | -2%
COc1ccc(-c2cnc(N)nc2-c2ccc(OCc3ccccc3)cc2O)cc1 | -17 | 1% | -2% | -6% | -3% | -5%
Cc1ccn2c(NCc3ccc4c(c3)OCO4)c(-c3ccc(O)cc3)nc2c1 | 0 | 2% | -4% | -8% | 13µM* | 0%
COc1cccc(-c2coc3ccc(Br)cc3c2=O)c1 | -3 | 13% | -2% | / | 4% | /
COC(=O)Cc1ccc(O)c(N)c1 | 6 | 0% | 6% | 5.6µM* | 7% | 4%
CCc1nnc(N/N=C/c2cc(C)c(C)cc2C)n1N | / | / | / | 8.9µM* | -4% | /
CCCCCn1c(CN2CCN(c3cccc(Cl)c3)CC2)nc2c1c(=O)n(C)c(=O)n2C | -8 | 5% | -1% | -11% | -5% | ?
C#CCOCCOCCOCCNc1nc(N2CCN(C(=O)CCCCCCCCCCNC(=O)[C@H]([C@@H](C)CC)n3cc(CCCCN=C(N)N)nn3)CC2)nc(N2CCN(C(=O)CCCCCCCCCCNC(=O)[C@H](CCCN=C(N)N)n3cc(C[C@@H](C)CC)nn3)CC2)n1 | / | / | / | / | 8.9µM* | /
Cc1ccc(-n2c(=O)c3ccc(C(=O)NCc4ccco4)cc3n(Cc3ccccc3C#N)c2=O)cc1 | -4 | 5% | -8% | 32µM*! | -9% | 4%
C/C=C/c1cc(CN2CCN(c3ccccc3)CC2)c(O)c(OC)c1 | -11 | 3% | 1% | ? | -8% | 6%
COc1cc(CNc2ccc3[nH]c(=O)[nH]c3c2)ccc1OCc1ccccc1F | / | / | / | 5.6µM* | -4% | /
C=C1C2CC[C@]3(CCC4[C@@]5(C)CCC[C@@]4(CN(CCO)C5)[C@@H]3C2)[C@@H]1O (some centres not stated) | -4 | -1% | 9% | / | -12% | /
COc1cc(C(=O)N2CC(=O)Nc3ccc(C)cc3C2c2ccc(F)cc2)cc(OC)c1OC (configuration not stated) | / | / | / | 7%[76.3 µM] | / | /
COc1ccc(C(=O)c2cn[nH]c2-c2ccc(C)cc2O)cc1 | / | / | / | -3% | -13% | /
